Assay outcomes as filed in PubChem.
RORgamma inh = qHTS for inhibitors of ROR gamma transcriptional activity; Drosophila S2 Gal4-RORgamma UAS-luciferase reporter, 20 h; 310,000 compounds, 5.4% hits; Potency, µM (series often up to 53.6 µM), without a hit: at the highest dose activity change, negative = inhibition, most hits filed as inhibitors; note: nearly all actives have a fitted effect of over 60% in size
Target sequence (P51450 whole entry, looked up, the tested form may be a part): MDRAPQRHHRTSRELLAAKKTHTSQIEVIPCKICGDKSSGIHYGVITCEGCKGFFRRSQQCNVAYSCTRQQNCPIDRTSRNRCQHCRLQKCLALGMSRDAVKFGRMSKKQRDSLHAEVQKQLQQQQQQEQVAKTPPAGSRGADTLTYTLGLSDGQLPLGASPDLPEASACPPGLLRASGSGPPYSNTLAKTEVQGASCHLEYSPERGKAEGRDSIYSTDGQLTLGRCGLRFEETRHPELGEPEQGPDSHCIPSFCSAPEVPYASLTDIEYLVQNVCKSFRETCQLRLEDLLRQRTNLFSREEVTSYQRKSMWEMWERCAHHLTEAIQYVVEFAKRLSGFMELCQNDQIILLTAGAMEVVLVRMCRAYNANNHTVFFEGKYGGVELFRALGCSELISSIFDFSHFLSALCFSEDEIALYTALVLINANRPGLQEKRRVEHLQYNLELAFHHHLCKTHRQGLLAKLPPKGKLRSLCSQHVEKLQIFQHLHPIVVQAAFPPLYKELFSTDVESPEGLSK
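A Gal4/UAS one-hybrid system in insect cells: metallothionein-promoter Gal4–ROR gamma fusion plus Photinus luciferase reporter. Copper sulfate 700 uM final, 20 hr ambient incubation, luminescent detection after 10 min with reagent.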
KinaseGlo FLuc = Counterscreen for Luciferase (Kinase-Glo TM) Inhibition | AID 1379, 2008 | 200,000 compounds, 0.28% hits | Potency, µM (series often up to 38.3 µM), for the others: at the top dose activity change, negative = inhibition, hits mostly inhibitors | Kinase-Glo luciferase, ATP luminescence, 8 min | Luciferin 4-monooxygenase (Photuris pensylvanica), Q27757; note: nearly all actives have a fitted effect of over 60% in size
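Luminescence was the read-out, taken after 8-minute incubation at ambient temperature. Luciferase turned over luciferin with 10 uM ATP in imidazole pH 7.2 buffer containing KCl, MgCl2, Tween 20 and BSA.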
VP16 counter = VP16 counterscreen qHTS for inhibitors of ROR gamma transcriptional activity. Potency, µM (top dose mostly 53.6 µM), for the others: top-dose activity, negative = inhibition, usual class: inhibitors. Drosophila S2 Gal4-VP16 UAS-luciferase, luminescence, 20 h. 310,000 compounds, 3.5% hits;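 note: Gal4-VP16 expression switched on by copper sulfate through the metallothionein promoter; nearly all actives have a fitted effect of over 50% in size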
Active calls of the source: *; ? = inconclusive; . = no result given; [ ] = remark or other dose. Most compounds without a hit are left out; they make up all but 6.4% or so of the library. Calls come from the whole dose curve; as a rule, active = well fitted curve in the direction sought with a large enough effect; inconclusive = small, poorly fitted or top-dose-only effect, or another doubt; inactive = no such curve, though single readings can be large; an effect the other way counts as inactive or inconclusive. % is set by controls: 0 for no effect and ±100 for the full control effect; potency is the fitted concentration of half-maximal effect.

SMILES | RORgamma inh | KinaseGlo FLuc | VP16 counter
COC(=O)c1ccccc1OCCOc1ccccc1C(=O)OC | 20.7% | 0.8% | -0.4%
CCCCNC1=CC(=O)C(=O)c2ccccc21 | 8.3% | -5.5% | -28.8%
COc1cc(NCCCC(C)N)c2ncccc2c1 (stereo unspecified) | 2.24µM* | -5.6% | ?
COc1cccc(-c2nnc3n2N=C(c2cc(OC)ccc2OC)CS3)c1 | ? | -0.3% | -29.5%
CCOc1ccc(CN(C)C(=O)[C@H](Cc2ccccc2)NC(=O)OCc2ccccc2)cc1OC | ? | . | 3.9%
O=[N+]([O-])c1cccc(-c2nn(-c3ccccc3)cc2CO)c1 | 1.2% | . | -3.4%
CCN(CC)c1ccc(/C=N/NC(=O)c2ccoc2C)c(O)c1 | 0.501µM* | . | 3.55µM*
Cc1oc(-c2ccc(Cl)cc2)nc1CS(=O)CC(=O)NCc1ccccc1 (stereo unspecified) | -12.1% | . | 0.9%
COc1cc(/C=N/O)ccc1OCc1ccc(Cl)cc1 | 1.12µM* | -0.1% | ?
CCN1CNC(=S)N(c2cccc(C)c2)C1 | ? | . | 1.8%
O=C(CSC1=NCCS1)Nc1ccc2ccccc2c1 | 11.9% | 1.3% | -8.4%
COc1ccccc1-n1c(Cc2cccs2)n[nH]c1=S | 10µM* | -0.2% | -17.0%
Cc1ccc(-c2nc3ccccc3[nH]2)cc1NC(=O)c1ccc2c(c1)OCO2 | 26.4% | -0.9% | -3.7%
O=c1c2c([N+](=O)[O-])cc([N+](=O)[O-])cc2sn1Cc1ccccc1 | 7.08µM* | . | 4.47µM*
Oc1ccccc1-c1cc(-c2ccc(F)cc2)n[nH]1 | ? | . | -80.2%
COc1ccc(Cl)cc1NC(=O)CNC(c1ccccc1)c1ccccc1 | ? | . | 2.51µM*
O=C1Nc2ccc(Cl)cc2[C@@](C#CC2CC2)(C(F)(F)F)O1 | -25.3% | . | ?
Cc1c(Cl)cccc1NC(CC(=O)c1ccccc1)C(=O)OCC(=O)c1cccs1 (stereo unspecified) | 11.2µM* | . | 7.94µM*
O=C(NC1CCCc2ccccc21)N[C@@H](Cc1ccccc1)C(=O)O (stereo partly specified) | -0.3% | . | -5.1%
Cc1cc2occ(CC(=O)OCC(=O)Nc3sc4c(c3C#N)CCC(C)C4)c2cc1C (stereo unspecified) | 24.3% | 0.7% | 4.1%
C=CCn1c(-c2ccc(S(=O)(=O)N3CCOCC3)cc2)csc1=Nc1ccccc1 | -7.5% | -2.2% | 14.1µM*
O=C(NCc1cccnc1)C(=O)Nc1nc2ccccc2s1 | -5.5% | -0.1% | 1.6%
COc1cc2oc(=O)c3c4c(cc5ccc(c1CCN(C)C)c2c53)OCO4 | ? | -0.2% | -27.0%
O=C(N=C1SC2CS(=O)(=O)CC2N1Cc1ccc(Cl)cc1)C1CC1 (stereo unspecified) | 2.0% | . | 0.2%
S=C(NNc1cccc(Cl)c1)NC1CCCCC1 | 0.316µM* | -0.6% | 1.41µM*
SMILES | RORgamma inh | KinaseGlo FLuc | VP16 counter
COc1ccccc1N1C(=O)c2cccc3c(N(C)CCO)ccc(c23)C1=O | ? | . | -17.1%
CCCCCCCN1C/C=C\C(c2ccc(OC)cc2)N(Cc2ccc(F)cc2)C(=O)[C@H]1Cc1ccccc1 (stereo partly specified) | -4.2% | . | -8.9%
COc1ccc(C(=O)O/N=C(/C)c2cccs2)cc1 | 14.7% | 12.6µM* | 13.2%
Cc1ccc2c(c1)nnn2C1CCN(S(=O)(=O)c2ccc(C(=O)O)cc2)CC1 | 19.5% | 5.2% | 7.0%
O=c1c2cc(Cl)ccc2nc(-c2ccc(Cl)c(Cl)c2)n1O | -56.4% | . | 2.8%
C#CCn1c(=NC(=O)CSC(C)=O)sc2cc(F)ccc21 | 2.51µM* | . | -28.6%
O=C(Nc1nccs1)c1cn(-c2ccccc2)nc1-c1ccncc1 | -33.1% | 1.6% | 0.2%
CCNC(=S)N=Nc1c(O)[nH]c2ccc([N+](=O)[O-])cc12 | 2µM* | 0.1% | 11.2µM*
COCc1cc(C)nc(OCC(=O)N/N=C/c2cc(C)n(-c3c(C)cccc3C)c2C)c1C#N | ? | 17.5% | 10.9%
Cc1[nH]n2c(=O)cc(C(C)C)nc2c1-c1ccccc1 | 11.2µM* | 10.5% | ?
CCOC(=O)C1=C(C)N(CC)C(=S)NC1c1ccccc1OC(F)F (stereo unspecified) | 2µM* | 2.8% | ?
Cc1[nH]nc2c1C(C1CC=CCC1)C(C#N)=C(N)O2 (stereo unspecified) | 6.31µM* | 2.7% | 11.2µM*
CCCn1c(SCC(=O)NC2CCCC2)nnc1-c1ccccn1 | 0.7% | . | -10.9%
CN(C)S(=O)(=O)c1cccc(-c2csc(=Nc3ccccc3)n2CCCN2CCOCC2)c1 | 12.9% | . | 10.3%
COc1cccc(-n2c(SCC(=O)NCC3CCCO3)nc3c(c2=O)SCC3)c1 (stereo unspecified) | -27.7% | . | -1.6%
O=C(NC1CCCCCCC1)c1cccc(Cl)c1 | 38.8% | . | ?
COc1ccccc1-c1nnc(NC(=O)c2ccc(S(=O)(=O)N(C)C)cc2)o1 | 0.708µM* | 2.9% | 0.631µM*
CC(=O)N1c2ccc(S(=O)(=O)N3CCC(C(=O)Nc4cccc(Cl)c4)CC3)cc2CC1C (stereo unspecified) | -30.9% | . | 11.2µM*
Cc1nc(C(=O)NCCO)cc2c1[nH]c1ccccc12 | 13.9% | . | -5.9%
CCc1nnc(N2C(=N)SCC2=O)s1 | 1.41µM* | -0.6% | 12.6µM*
Cn1nc(CC(=O)N2CCN(c3ccccc3)CC2)c2ccccc2c1=O | -19.8% | 4.6% | -7.3%
Cc1ccc(NC(=O)CSc2nnc(C3CC3)n2CC2CCCO2)cc1C (stereo unspecified) | 1.0% | . | -11.2%
Cc1ccc2nc(Cl)c(/C=N/NC(=O)c3ccccc3O)cc2c1 | ? | 3.1% | ?
Cc1nc2ccc(NS(=O)(=O)c3ccc(F)c(C)c3)cc2[nH]1 | ? | . | 7.08µM*
O=C(O)c1ccccc1C(=O)Nc1cccc([N+](=O)[O-])c1 | 8.6% | . | -2.8%
SMILES | RORgamma inh | KinaseGlo FLuc | VP16 counter
Cc1nc2sccn2c(=O)c1S(=O)(=O)NCC(C)c1ccccc1 (stereo unspecified) | -20.4% | . | 6.2%
O=S(=O)(Nc1ccccc1N1CCCCC1)c1ccc(Cl)s1 | -7.7% | 5.6% | -14.0%
COc1cccc([C@@H]2Oc3ccc(Br)cc3C[C@H]2O)c1 | 25.8% | 0.5% | -5.2%
O=C(NCCc1cccnc1)C1CCC(=O)N(CCc2cccc(F)c2)C1 (stereo unspecified) | 0.3% | . | 5.2%
CCc1ccc(NC(=O)c2c(C(=O)Nc3ccccc3)sc3nc(C)cc(=O)n23)cc1 | -14.1% | -0.3% | -12.2%
O=[N+]([O-])C(=C1Nc2ccccc2N1)/C(Cl)=C(/Cl)Br | ? | -3.0% | -27.2%
Cc1cccc(C)c1N=C1C(=O)Nc2ccccc21 | ? | . | 17.8µM*
O=C(C1CCCC1)N1CCN(S(=O)(=O)c2cccc(Cl)c2Cl)CC1 | 10.2% | . | 6.6%
Fc1ccc(/C=N\Nc2cccc(F)c2)cc1 | -31.9% | . | 2.3%
CCOc1ccc2nc(NC(=O)c3cccc(-c4cc5ccccc5oc4=O)c3)sc2c1 | 11.2µM* | -2.5% | 11.2µM*
O=C1CC(C(=O)O)S/C(=N\NC(=O)c2ccc(F)cc2)N1 (stereo unspecified) | -19.9% | -0.6% | 4.0%
Cc1cccc(NC(=S)NN2CCN(C)CC2)c1C | 8.5% | 1.6% | 8.6%
COc1ccccc1NC(=S)N1CCN(c2nc(-c3ccccc3)cs2)CC1 | 14.1µM* | -1.2% | ?
CC(Nc1nc(-c2ccc3c(c2)NC(=O)CO3)cs1)c1ccccc1 (stereo unspecified) | ? | 1.1% | 22.4%
